{
  "source": "PubChem BioAssay (NCATS)",
  "note": "Results filed as inconclusive are left out. The source made the active and inactive calls. Calls come from the whole dose curve. Potency is the fitted concentration of half-maximal effect.",
  "data": [
    {"assay": "Cell Viability - MRC5 (AID 434);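 note: potency reflects cytotoxicity seen as loss of intracellular ATP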", "settings": "MRC5 lung fibroblast viability, qHTS", "source_text": "NIH Chemical Genomics Center [NCGC]\nNIH Molecular Libraries Screening Centers Network [MLSCN]\nNational Institutes of Environmental Health Sciences [NIEHS]\nNational Toxicology Program [NTP]\nWe have developed a 1536-well cell-based assay for quantitative high throughput screening (qHTS) against a number of cell lines to determine in vitro cytotoxicity of small molecules. This particular assay uses the MRC5 cell line which is derived from normal human lung fibroblasts.\nNCGC Assay Protocol Summary:\nThe CellTiter-Glo luminescent cell viability assay (Promega) is a homogeneous method to measure the number of viable cells in culture. The end point readout of this assay is based on quantitation of intracellular ATP, an indicator of metabolic activity, using the luciferase reaction. Luciferase catalyzes the oxidation of beetle Luciferin to oxyluciferin and light in the presence of ATP. The luminescent signal is proportional to amount of ATP present.\nUsing the CellTiter-Glo luminescent cell viability assay, the amount of cellular ATP was measured in the MRC5 cell line with complete culture medium following compound treatment for 40 hours. The assay was performed in opaque white Kalypsys 1536-well plates. In the screen, tamoxifen and doxorubicin were used as positive controls. Library compounds were measured for their ability to cause acute toxicity in the cell line, as reflected by a decrease in intracellular ATP levels, in a concentration-dependent manner. Data were normalized to the controls for basal activity (DMSO only) and 100% inhibition (100 uM tamoxifen). AC50 values were determined from concentration-response data modeled with the standard Hill equation.\nqHTS protocol for CellTiter Glo MRC5 cellular assay\n[Step] [Parameter] [Value] [Description]\n1. Reagent; 5 uL; 1500 MRC5 cells/well\n2. Time; 5 hr; 37 °C incubation\n4. Controls; 23 nL; Tamoxifen 0.34 uM to 100 uM & Doxorubicin 0.02 nM to 100 uM\n5. Time; 40 hr; 37 °C incubation\n6. Reagent; 5 uL; CellTiter Glo reagent\n7. Time; 20 min; Room Temperature\n8. Detection; Luminescence; Viewlux plate reader\nKeywords: cell viability, cytotoxicity, MRC5 cell line, luminescence, NTPHTS, NTPHTS_NCGC, NIEHS, EPA, DSSTox, MLSMR, MLSCN, NIH Roadmap, qHTS, NCGC", "values": [
      {"smiles": "O=C(O)c1ccccc1C(=O)O", "Potency": "> 92 µM (inactive)"},
      {"smiles": "NS(=O)(=O)O", "Potency": "> 92 µM (inactive)"},
      {"smiles": "Cc1ccc(N(C)C)cc1", "Potency": "> 92 µM (inactive)"},
      {"smiles": "O=c1[nH][nH]c(=O)c2cc([N+](=O)[O-])ccc12", "Potency": "> 92 µM (inactive)"},
      {"smiles": "Cc1ccc(C(C)(C)C)cc1", "Potency": "> 92 µM (inactive)"},
      {"smiles": "Nc1cccc([N+](=O)[O-])c1", "Potency": "> 92 µM (inactive)"},
      {"smiles": "CCOC(C)(C)C", "Potency": "> 92 µM (inactive)"},
      {"smiles": "Cc1cccc2ccccc12", "Potency": "> 92 µM (inactive)"},
      {"smiles": "OC1CCCC1", "Potency": "> 92 µM (inactive)"},
      {"smiles": "Cc1c(N)cccc1[N+](=O)[O-]", "Potency": "> 92 µM (inactive)"},
      {"smiles": "CC(=O)OC(C)=O", "Potency": "> 92 µM (inactive)"},
      {"smiles": "CC(C)N(C)C", "Potency": "> 92 µM (inactive)"},
      {"smiles": "Nc1cccc(C(F)(F)F)c1", "Potency": "> 92 µM (inactive)"},
      {"smiles": "O=C(O)c1cc(Cl)cc(Cl)c1", "Potency": "> 92 µM (inactive)"},
      {"smiles": "CC(C)C=O", "Potency": "> 92 µM (inactive)"},
      {"smiles": "CNC(=O)c1ccccc1", "Potency": "> 92 µM (inactive)"},
      {"smiles": "C1CCOC1", "Potency": "> 92 µM (inactive)"},
      {"smiles": "C=C(C)C(=O)OC", "Potency": "> 92 µM (inactive)"},
      {"smiles": "BrC(Br)C(Br)Br", "Potency": "> 92 µM (inactive)"},
      {"smiles": "C=CCCCC", "Potency": "> 92 µM (inactive)"},
      {"smiles": "C=Cc1ccccn1", "Potency": "> 92 µM (inactive)"},
      {"smiles": "CCCCOCCOCCOCCCC", "Potency": "> 92 µM (inactive)"},
      {"smiles": "CCC(=O)/C=C/C1C(C)=CCCC1(C)C", "note": "(stereo not given)", "Potency": "> 92 µM (inactive)"},
      {"smiles": "Oc1cccc(Nc2ccccc2)c1", "Potency": "> 92 µM (inactive)"},
      {"smiles": "COCCOC(=O)c1ccccc1C(=O)OCCOC", "Potency": "> 92 µM (inactive)"},
      {"smiles": "CN(C)CCCNCCCN", "Potency": "> 92 µM (inactive)"},
      {"smiles": "CC(C)(C)OCC1CO1", "note": "(stereo not given)", "Potency": "> 92 µM (inactive)"},
      {"smiles": "C=C(C)C(=O)OCC(C)O", "note": "(stereo not given)", "Potency": "> 92 µM (inactive)"},
      {"smiles": "Cc1ccc(Cl)cc1", "Potency": "> 92 µM (inactive)"},
      {"smiles": "OC/C(Br)=C(\\Br)CO", "Potency": "> 92 µM (inactive)"},
      {"smiles": "O=C(O)c1ccc(Cl)cc1Cl", "Potency": "> 92 µM (inactive)"},
      {"smiles": "Nc1ccc(Cl)cc1[N+](=O)[O-]", "Potency": "> 92 µM (inactive)"},
      {"smiles": "Nc1cc([N+](=O)[O-])ccc1C(=O)O", "Potency": "> 92 µM (inactive)"},
      {"smiles": "O=C(O)c1ccccc1Cl", "Potency": "> 92 µM (inactive)"},
      {"smiles": "C=C(C)C(=O)OCCCCCC", "Potency": "> 92 µM (inactive)"},
      {"smiles": "O=C(O)/C=C/C(=O)O", "Potency": "> 92 µM (inactive)"},
      {"smiles": "Cc1ccc2c(c1[N+](=O)[O-])C(=O)c1ccccc1C2=O", "Potency": "> 92 µM (inactive)"},
      {"smiles": "CCCCC(=O)N(C)C", "Potency": "> 92 µM (inactive)"},
      {"smiles": "CC(=O)Nc1cccc(N)c1", "Potency": "> 92 µM (inactive)"},
      {"smiles": "CC(=O)c1ccc([N+](=O)[O-])cc1", "Potency": "> 92 µM (inactive)"}
    ]}
  ]
}
